# Data published in ChEMBL document CHEMBL3988442, “University of Dundee, Small-Polar-MMV Screening Library” (2021).
# The campaign covered roughly 48,000 compounds. About 13,000 (27%) showed an effect of 50% or more. Some of the results follow.
# Test system: Wolbachia pipientis
# Assay: Anti-Wolbachia Cell-Based Screen
# Format: functional
# Set-up: scale not given: in the data most compounds retested in dose-response had high values
# Settings: 5 µM
row,Structure (SMILES),Percent Effect [%]
1,Cc1nn(Cc2ccc(C(=O)NCCCN3CCCC3=O)o2)c(C)c1Br,118.7
2,Cc1cnn(C2CCCN(C(=O)c3c(C)oc(C)c3C)C2)c1 (stereo not drawn),2.216
3,CCNC(=O)NC(=O)CN1CCC(c2c[nH]c3ccc(OC)cc23)CC1,-12.44
4,FC(F)(F)C1CCCn2c(CNCc3cccs3)nnc21 (stereo not drawn),-7.2
5,Cc1noc(-c2ccnc(N3CCCN(C4CCOCC4)CC3)c2)n1,-8.48
6,CCN(CC1CCOC1)C(=O)CCc1nc(C(C)(C)C)no1 (stereo not drawn),-1.689
7,CN1CC(c2n[nH]c(=O)n2-c2cccc(Cl)c2)CC1=O (stereo not drawn),-17.26
8,Cc1csc(CCNC(=O)C2CCOC2)n1 (stereo not drawn),0.3325
9,NC(=O)c1nc2c(s1)CCN(C(=O)Nc1cccc(Cl)c1)CC2,103.6
10,Cn1cc(S(=O)(=O)Nc2ccc(Cl)cn2)cc1C(N)=O,6.201
11,O=C(O)C(F)(F)F.O=C([C@H]1C[C@H]2OCC[C@H]2N(C(=O)c2ccccn2)C1)N1CCCCO1,-2.538
12,N#Cc1ccc(OCC(=O)N2CCCC(n3cccn3)C2)cc1 (stereo not drawn),-1.98
13,CC1COCCN1Cc1nc(-c2cccs2)no1 (stereo not drawn),6.189
14,CCn1cnnc1C1CCN(C(=O)c2ccc3c(c2)nnn3C)CC1,122.3
15,CCN1CCCC1CNCc1cc2cc3c(cc2[nH]c1=O)OCCO3 (stereo not drawn),90.42
16,CC(c1ccccn1)N(C)C(=O)NCCn1c(=O)oc2ccccc21 (stereo not drawn),-13.01
17,CS(=O)(=O)NCc1ccc2c(c1)CCC2,-9.378
18,CCS(=O)(=O)c1ccc(N2CCC(NC(=O)CC3CCCC3)CC2)cc1,-9.103
19,Cc1cnn(CC2CCCN2C(=O)c2cccc(-n3cnnn3)c2)c1 (stereo not drawn),-8.957
20,CN(C)C(=O)N1CCC(C(=O)NCCNc2ncccc2C#N)CC1,-1.068
21,CC(C)(Oc1ccc(C(N)=O)cc1)C(=O)N(CCC#N)C1CC1,118.6
22,Cc1nc(C)n(CC2CCCN(CCC(=O)Nc3cc(C)on3)C2)n1 (stereo not drawn),101.8
23,CCCS(=O)(=O)N1C[C@H]2C[C@H](C(=O)N(C)C)[C@@H](C1)O2,1.854

row,Structure (SMILES),Percent Effect [%]
1,Cc1nnc(N2CCCC3(CN(c4cccc(F)c4)CCO3)C2)o1 (stereo not drawn),-14.38
2,COc1ccc(OC)c(C2CCN(C3CCN(C(C)=O)CC3)C2)c1 (stereo not drawn),-1.425
3,CC(Oc1cccc(F)c1)C(=O)N(CC(N)=O)C1CCCC1 (stereo not drawn),-28.68
4,CC(C)c1nccc(C2CC(=O)Nc3n[nH]c(C4CCC4)c32)n1 (stereo not drawn),111.7
5,CCn1cc2c(n1)C(COC)CN(Cc1ccccn1)C2 (stereo not drawn),-2.413
6,CC(C)COc1cncc(N2CCCC(CC(N)=O)C2)n1 (stereo not drawn),119.8
7,CC(C)[C@H]1COC(=O)N1Cc1nncn1C(C)C,9.429
8,CCN(CC)S(=O)(=O)NCCc1cc(C)ccc1OC,2.679
9,CC1(C(=O)N2CCN(c3ncccn3)CC2)CNCCO1 (stereo not drawn),48.6
10,Cc1cc(F)c2c(c1)CCCN2Cc1cc(=O)n(C)c(=O)n1C,117.6
11,CN(C)c1cccc(C2CCCN2S(N)(=O)=O)c1 (stereo not drawn),-8.581
12,O=C(O)COc1ccc(CN2CCCC(CCc3ccccc3)C2)cc1 (stereo not drawn),98.9
13,Cn1ncc2c1NC(=O)CC2c1cc2c(cc1Cl)OCO2 (stereo not drawn),-77.33
14,O=C(NCc1cccnc1)c1nc2c(s1)CCCN2c1ncccn1,-3.859
15,O=C(NCC(F)(F)C(F)F)c1ccncc1,-18.96
16,CN(C)Cc1cc(=O)n2c(n1)CN(C(=O)Cc1cccs1)CCC2.O=C(O)C(F)(F)F,4.562
17,CCOc1ccc(C#N)cc1NCC(=O)OC,115.5
18,CSCCC(=O)NS(=O)(=O)c1ccc2c(c1)OCCO2,2.619
19,CC(=O)Nc1nc(C)c(S(=O)(=O)NCCc2cccnc2)s1,82
20,Cc1cccc(CN2CCC3(CC2)CC(c2cccnc2)C(=O)N3C)n1.O=C(O)C(F)(F)F.O=C(O)C(F)(F)F (stereo not drawn),108
21,COc1cccc2c1OCC(CNC(=O)Cc1cnccn1)C2 (stereo not drawn),-6.368
22,CCNC(=O)NC(=O)CNC(C)(CC)c1nccs1 (stereo not drawn),7.409
23,CN(C)c1ncccc1C(=O)N1CCN(C2=NCC(C)(C)S2)CC1,-14.23

row,Structure (SMILES),Percent Effect [%]
1,COc1ccc2nc(C3CC3)cc(C(=O)NCc3noc(C)n3)c2c1,1.07
2,CN(C)Cc1ccnc(C2CCCN2Cc2cc[nH]n2)n1 (stereo not drawn),-4.978
3,CCCc1cc(C(=O)N(Cc2cccnc2)C2CCCCC2)[nH]n1,21.65
4,O=C(c1c(F)cccc1Br)N1CCCOCC1,-0.116
5,O=C(C1CC=CC1)N1CCc2ncnc(-c3ccncc3)c2CC1,8.097
6,CN1CCN(Cc2ccccc2CNC(=O)c2cc(Br)ccc2F)CC1,-18.53
7,COCCC(=O)N1CCCC2(CCC(=O)N(CCc3c[nH]cn3)C2)C1 (stereo not drawn),0.09306
8,CCCC1(NC(=O)C(c2ccc(F)cc2)N(C)C)CC1 (stereo not drawn),19.19
9,CC(C)N(CC1CCCN(Cc2ccon2)C1)C(=O)OC(C)(C)C (stereo not drawn),-0.3893
10,COc1cc(C)nc(N2CCN(C(=O)CCc3ccco3)CC2)n1,12.06
11,Cc1noc(-c2ccc(N(C)Cc3nccs3)nc2)n1,-5.626
12,C1CN(CCN2CCOCC2)CCN1,96.42
13,Cc1cc(C2CCCN(C(=O)c3ccc(C)[nH]c3=O)C2)n[nH]1 (stereo not drawn),8.066
14,Cc1nnc(NC(=O)CN2CCc3nn(C)c(=O)cc3C2)s1,86.83
15,CCc1ccc(S(=O)(=O)N2CC3(COC(C)(C)OC3)C2)s1,-8.267
16,Cc1nccn1CCCN1CCC2(CCC(=O)N(CC3CC3)C2)CC1,94.75
17,Fc1ccc(-c2nnc(CN3CCCC3Cn3cncn3)o2)cc1 (stereo not drawn),-1.304
18,Cc1ccc(CNC(=O)N2CCOCC2C2CC2)cc1F (stereo not drawn),-8.546
19,CC(C)Cc1cc(C(=O)N2CCC[C@H]2C(=O)N2CCOCC2)on1,-13.85
20,Cc1cccc(CN2C(=O)CC[C@@H]3[C@H]2CCN3Cc2cccnc2)n1.O=C(O)C(F)(F)F.O=C(O)C(F)(F)F.O=C(O)C(F)(F)F,-1.034
21,CC(C)c1nnc2n1CCN(C(=O)c1cn(-c3ccccc3)nn1)C2,113.1
22,CN(C)C(=O)c1cn[nH]c1C1(C)CCN(c2ncccn2)CC1,98.94
